Sampled rows, rich in hits. Any-hit rate of the full collection: about 3.1%.
uPA surface inh – inhibitors of cell surface uPA generation. Potency, µM (doses to about 38.3 µM), inactives show top-dose activity change, negative = inhibition, most hits filed as inhibitors. AID 540303. actives 0.31% (n = 330,000). cell surface uPA generation assay, qHTS; active means well fitted inhibition curve with a large enough effect; inconclusive means small, poorly fitted or top-dose-only effect; inactive means no such curve, though single readings can be large or run the other way; tested in mouse RAW 264.7 cells; further: potency means the concentration at half of the fitted maximal effect; on the % scale 0 is the no-effect control and ±100 the full control effect; nearly all actives have a fitted effect of over 55% in size
DRD3 antagonist – D3 dopamine receptor (human) antagonism; P35462; D3R cells, DiscoveRx beta-arrestin luminescence, antagonist mode; hits give low values; max response, negative = inhibition, %; actives 2.5% (n = 360,000); AID 652054; in the data active means max response below about -50%; inconclusive means no clear call, values can overlap the other calls; further: on the % scale 0 is the no-effect control and ±100 the full control effect
Target sequence (P35462 whole entry, looked up): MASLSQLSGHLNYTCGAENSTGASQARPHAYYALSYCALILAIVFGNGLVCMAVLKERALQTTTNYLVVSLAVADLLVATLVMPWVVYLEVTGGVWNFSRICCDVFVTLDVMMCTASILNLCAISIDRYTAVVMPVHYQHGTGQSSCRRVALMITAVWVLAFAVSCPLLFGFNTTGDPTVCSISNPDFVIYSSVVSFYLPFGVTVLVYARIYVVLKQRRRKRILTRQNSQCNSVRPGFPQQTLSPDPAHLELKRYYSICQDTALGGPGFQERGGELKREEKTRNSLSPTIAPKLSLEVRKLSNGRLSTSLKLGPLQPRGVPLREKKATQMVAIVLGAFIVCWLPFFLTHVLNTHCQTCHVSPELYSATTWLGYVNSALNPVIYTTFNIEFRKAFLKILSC
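Cells expressing the human receptor were seeded at 1500 cells/well, incubated overnight at 37 degrees C in 5% CO2, then exposed to library compounds with dopamine controls for 90 minutes at 37 degrees C before luminescent detection.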
D3 ag – D3 dopamine receptor (human) agonism; P35462; D3R DiscoveRx beta-arrestin cells, luminescence, 90 min; max activation, %; actives 0.58% (n = 410,000); in the data active means max activation above about 30%; further: 0% is about no effect
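Agonist-mode cell screen: cells plated at 1500/well and incubated overnight at 37 °C, then exposed to library compounds for 90 min at 37 °C. Detection reagent was added for 30–60 min at room temperature, and luminescence was read.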
RGS4 inhibitor – blocks human RGS4-accelerated GTP hydrolysis. P49798. Transcreener GDP fluorescence polarization, RGS4-accelerated GTP hydrolysis. Potency, µM (titrated, usually from 114 µM), for the others: at the highest dose activity change, negative = inhibition, hits mostly inhibitors. actives 0.039% (n = 390,000). AID 504845; active means well fitted inhibition curve with a large enough effect; inconclusive means small, poorly fitted or top-dose-only effect; inactive means no such curve, though single readings can be large or run the other way; further: potency means the concentration at half of the fitted maximal effect; on the % scale 0 is the no-effect control and ±100 the full control effect; nearly all actives have a fitted effect of over 75% in size
Target sequence (P49798 whole entry, looked up): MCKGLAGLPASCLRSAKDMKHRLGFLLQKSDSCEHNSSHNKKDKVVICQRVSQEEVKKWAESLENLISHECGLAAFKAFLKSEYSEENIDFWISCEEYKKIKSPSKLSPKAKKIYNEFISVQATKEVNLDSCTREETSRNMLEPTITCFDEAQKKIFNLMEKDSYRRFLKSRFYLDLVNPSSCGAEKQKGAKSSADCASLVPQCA
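MLSMR compounds (23 nl, pin-transferred) preincubated 10 min at room temperature with a 500nM (2x) first reagent, then RGS4 at 900nM (2x) plus Transcreener GDP mix added; fluorescence polarization (620/688 nm) read before and after 90 min at 30 °C.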
Active calls of the source: *; ? = inconclusive; . = no result given; [ ] = another dose, or the depositor's remark.

SMILES	uPA surface inh	DRD3 antagonist	D3 ag	RGS4 inhibitor
CC1(C(=O)NS(=O)(=O)c2ccc(C#N)cc2)CCN1C(=O)Cc1ccsc1 (configuration not stated)	.	-2.0	-7.2	.
CCCn1c2ccccc2c2cnn(CC(=O)NCc3cc(OC)ccc3OC)c(=O)c21	.	.	-9.5	1.9%
O=C(Nc1cccc(C(F)(F)F)c1)c1cc(-c2cccs2)on1	.	-64.8*	-67.1	?
COc1ccc(-c2nc(-c3ccc(NC(=O)c4ccncc4)cc3)no2)cc1OC	-23.8%	70.1	49.7*	-1.4%
CCc1nc(N2CCN(C(=O)c3ccco3)CC2)c(C#N)c2c1COC(C)(C)C2	2.8%	12.2	7.8	-17.1%
CCC(CC)C(=O)Nc1ccc2nc(SCC(=O)N3CCc4ccccc43)sc2c1	.	.	6.1	-0.5%
COc1ccc(CCNC(=O)c2cn(C)c3ccc(S(=O)(=O)N(C)C)cc3c2=O)cc1OC	.	.	-4.8	13.0%
COc1cccc(-n2cn[nH]c2=S)c1	5.9%	-3.4	2.0	2.6%
O=C(NCCN1CCN(c2ccccc2)CC1)c1ccccc1F	3.5%	-55.9*	15.9	-4.9%[56.9 µM]
CCN1CCN(CCCNC(=O)c2cc3c(s2)-c2c(C)cccc2OC3)CC1	.	.	-25.8	-4.8%
COc1ccc(Nc2ncc3c(n2)CCN(Cc2cc(Br)cs2)C3)c(OC)c1	.	.	-10.5	-0.1%
O=S(=O)(Nc1cc(Br)cc2cccnc12)c1ccccc1	.	.	.	5.4%
COc1ccc(C(CNC(=O)C(C)(C)Oc2ccc(Cl)cc2)N2CCCCC2)cc1 (configuration not stated)	-2.3%	-82.6*	-13.6	10.1%
COc1ccc(-c2oc3ncnc(NCCCN(C)C)c3c2-c2ccc(OC)cc2)cc1	?	-104.3*	-17.2	28.4%
CCCCCCSc1ccc(-c2nc3cnccn3c2NCCCC)cc1	-0.7%	158.5	63.5*	-7.1%
COc1ccc(-c2c(C#N)c(C)nc3c2C(=O)c2ccccc2-3)cc1	-15.7%	9.7	2.1	-2.6%
OCCNCCOc1ccccc1-c1ccccc1	0.8%	-75.9*	-24.1	5.1%
O=C(c1ccc(CN2CCc3ccccc3C2)cc1)N1CCc2ccccc2C1	5.5%	-75.9*	-16.4	35.8%
O=C(O)[C@H]1/C(=C/CO)O[C@@H]2CC(=O)N21	.	.	4.3	.
CSc1nc(N2CCOCC2)c2c3c(sc2n1)CCC3	-8.0%	-65.1*	11.0	-13.7%
CC(=O)Nc1ccc(C(=O)NCCCSc2ccccc2)cc1	-22.9%	-7.2	-1.3	14.0%
CCCC(=O)N1CCC1(C)C(=O)NS(=O)(=O)c1cccc(Cl)c1 (configuration not stated)	.	0.0	-5.3	.
Cc1ccc(C(=O)NCC(=O)Nc2ccncc2)cc1	4.9%	0.4	2.6	-17.4%
CN1C(=O)N(C)C2(c3ccccc3)N(C)C(=O)NC12c1ccccc1 (configuration not stated)	-1.5%	-57.4*	-5.7	26.4%
CCN1CCN(C(=O)c2ccc3c(c2)N(Cc2ccccc2)C(=O)c2ccccc2S3(=O)=O)CC1	-13.5%	-72.2*	-15.2	-25.6%
SMILES	uPA surface inh	DRD3 antagonist	D3 ag	RGS4 inhibitor
NNC(=O)CN1C(c2cccc(Cl)c2)=Nc2ccc(Br)cc2C1c1ccccc1 (configuration not stated)	1.3%	?	-10.3	14.7%[56.9 µM]
CCC(Oc1ccc(F)cc1)C(=O)Nc1nc(-c2ccc(F)cc2)ns1 (configuration not stated)	.	.	-5.3	10.1%
COc1ccc(NC(=O)c2cc3ccccn3n2)cc1	4.47µM*	-19.9	-9.6	3.5%
COC(=O)c1ccc(NC(=O)CC2C(=O)N(c3ccc(F)cc3)C(=O)N2Cc2ccc(OC)cc2)cc1 (configuration not stated)	.	.	-8.7	-9.6%
Cc1ccc(N2C(=O)C(CC(=O)Nc3ccc(F)cc3)N(CCC3=CCCCC3)C2=O)cc1 (configuration not stated)	.	.	-7.6	7.3%
CCC(=O)N1CCc2cc(S(=O)(=O)NC(CC(C)C)C(=O)NCc3ccc(C)cc3)ccc21 (configuration not stated)	.	.	-9.1	-1.4%
O=C(NCCCN1CCN(c2ccccc2F)CC1)C1CCN(S(=O)(=O)c2cccs2)CC1	.	?	0.0	-4.7%
O=C1/C(=C\c2ccccc2)CCc2c1[nH]c1ccccc21	-18.1%	32.8	-6.7	-26.9%
COc1cc2c(cc1NC(=O)c1cc(-c3cccnc3)nc3ccc(C)cc13)oc1ccccc12	.	15.8	56.1*	30.4%
CCC(C(=O)NC1CCC(C)CC1)n1nc(C)c2sc3ccccc3c2c1=O (configuration not stated)	.	.	2.1	1.6%
CCCS(=O)(=O)N1CCCC(C(=O)NCCCN2CCN(c3ccccc3F)CC2)C1 (configuration not stated)	1.0%	-53.3*	30.7*	-9.2%
Cc1ccc2cc3cc(C(=O)Nc4ccc(F)cc4Cl)oc3nc2c1	.	.	15.2	21.6%
CCC1CCc2sc(C(=O)NCC(c3ccc(OC)cc3)N3CCCC3)cc2C1 (configuration not stated)	-7.3%	-88.6*	-9.3	-8.3%
O=C(/C=C/c1ccc(Cl)cc1)c1ccc([N+](=O)[O-])o1	?	-101.0*	-38.3	-39.6%
Brc1cc2[nH]cnc2c2ccccc12	.	18.5	45.9*	15.7%
C=CCn1c(N)c(C(=O)OCC)sc1=S	3.7%	9.1	3.5	-2.8%
Cc1nnc(NCc2ccccc2)c2c1nnn2Cc1ccccc1Cl	.	.	6.2	-1.9%
Cn1c(C(=O)NC2CCCCC2)cc2sccc21	-10.4%	-18.7	-5.0	-19.6%
COC1=C(Br)C(=O)c2nc(C)ccc2C1=O	.	-118.5*	-17.3	.
C=N[C@@H](C(=O)N[C@@H]1C(=O)N2[C@@H]1SC(C)(C)[C@@H]2C(=O)O)c1ccccc1	.	.	-5.6	.
C=CCNCCCCOc1ccccc1-c1ccccc1	7.9%	-92.7*	-38.3	5.7%
O=c1oc2cc(O)ccc2cc1S(=O)(=O)c1ccccc1	-5.8%	-6.8	34.7*	-11.0%
CCOC(=O)C1=C(C)OC(N)=C(C#N)C1c1ccc(O)c(OC)c1 (configuration not stated)	-1.5%	-62.1*	-5.9	-29.3%[56.9 µM]
CN(c1ccc(C(=O)NCc2cccs2)cc1)S(=O)(=O)c1ccccc1	2.24µM*	-6.3	-0.8	9.7%
COc1ccc(NC(=O)CN(C)C(=O)C2=COCCO2)cc1	1.2%	-58.8*	1.1	36.3%
COc1ccc(C(CNC(=O)c2cccc(S(=O)(=O)Nc3ccccc3OC)c2)N2CCCCC2)cc1 (configuration not stated)	-25.8%	-80.8*	-27.9	-1.5%
COc1cccc(-c2cc3onc(-c4ccccc4)c3c(=O)n2C)c1	11.1%	27.3	5.9	5.0%
CCCCCOc1ccc(Cn2c(=O)oc3ccccc32)cc1	.	.	-0.4	7.3%
Nc1nc(SCc2ccc(Cl)cc2Cl)nc2nc3c(cc12)CCCC3	-0.3%	-56.5*	-9.0	?

Source: PubChem
